# Structures can show the parent of a compound that is named as a salt.
# How the values were obtained:
# Details in all cases: incubation time: 27 h, anaerobic, 37 °C;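 for the amine columns active = adjusted P below 0.05 in both replicates with a change the same way and a mean fold change under 0.8 or over 1.25; inactive = the rest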
# [1] = test system: Clostridium sporogenes DSM 1664; experiment: growth (OD595) fold change vs plate DMSO controls (fold change (ratio)); higher = more growth
# Outline: (§1)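 Growth is calculated as fold change against the median of the DMSO control wells on each plate. Readings at 595 nm from anaerobic mGAM cultures (96-well, 27 h, 37 °C) were blank-subtracted, background-corrected with 20 µM compound solutions in water, and converted to OD by a calibration factor of 5. Fold changes above 1.5 were recorded as NA, and results are means of 2 biological replicates.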
# Escherichia coli IAI1 [2] = experiment: as above
# Outline: as §1
# [3] = test system: Klebsiella aerogenes DSM 30053; experiment: as above
# Outline: as §1
# [4] = test system: Ruminococcus gnavus DSM 108212; experiment: as above
# Outline: as §1
# [5] = test system: Klebsiella aerogenes DSM 30053; experiment: fold change of Histamine concentration vs plate DMSO controls (fold change (ratio)); higher = more amine produced, active = hit call of the paper (significant change in both replicates, either direction)
# Outline: (§2)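 In 80 µL wells, cultures of four gut bacterial strains in mGAM started at OD 0.1 before a 1:1 dilution and grew anaerobically at 37 °C for 27 h. Compounds were added to 20 µM final, except sweeteners at 50 µM final. After extraction of whole cultures with cold acetonitrile/methanol plus 0.1% formic acid and centrifugation, amines were measured by LC–triple-quadrupole MS in dynamic MRM mode against external calibration curves, with within-batch drift correction. Values give fold change over DMSO controls on the same plate, averaged across 2 biological replicates.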
# [6] = test system: Clostridium sporogenes DSM 1664; experiment: fold change of Tryptamine concentration vs plate DMSO controls (fold change (ratio)); higher = more amine produced, active = hit call of the paper (significant change in both replicates, either direction)
# Outline: as §2
# [7] = test system: Ruminococcus gnavus DSM 108212; experiment: as above
# Outline: as §2
# Escherichia coli IAI1 [8] = experiment: fold change of Putrescine concentration vs plate DMSO controls (fold change (ratio)); higher = more amine produced, active = hit call of the paper (significant change in both replicates, either direction)
# Outline: as §2
# [9] = test system: Klebsiella aerogenes DSM 30053; experiment: as above
# Outline: as §2
# Escherichia coli IAI1 [10] = experiment: fold change of Cadaverine concentration vs plate DMSO controls (fold change (ratio)); higher = more amine produced, active = hit call of the paper (significant change in both replicates, either direction)
# Outline: as §2
# [11] = test system: Klebsiella aerogenes DSM 30053; experiment: as above
# Outline: as §2
# [12] = test system: Ruminococcus gnavus DSM 108212; experiment: fold change of 2-Phenylethylamine concentration vs plate DMSO controls (fold change (ratio)); higher = more amine produced, active = hit call of the paper (significant change in both replicates, either direction)
# Outline: as §2
Compound,growth [1],growth (Escherichia coli IAI1 [2]),growth [3],growth [4],fold change of Histamine concentration [5],fold change of Tryptamine concentration [6],fold change of Tryptamine concentration [7],fold change of Putrescine concentration (Escherichia coli IAI1 [8]),fold change of Putrescine concentration [9],fold change of Cadaverine concentration (Escherichia coli IAI1 [10]),fold change of Cadaverine concentration [11],fold change of 2-Phenylethylamine concentration [12]
CN1[C@@H]2CC[C@H]1C[C@@H](OC(c1ccccc1)c1ccccc1)C2 [Benztropine mesylate] (20 µM),1.11,0.99,0.975,1,1.09 (inactive),1.03 (inactive),0.964 (inactive),1.03 (inactive),1.03 (inactive),1.05 (inactive),0.995 (inactive),1 (inactive)
CCC(=O)c1c(O)cc(O)cc1O [Flopropione] (20 µM),0.955,1.01,0.997,0.986,1.01 (inactive),1 (inactive),0.927 (inactive),1 (inactive),1.01 (inactive),1 (inactive),1 (inactive),0.896 (inactive)
Cn1nnnc1SCC1=C(C(=O)O)N2C(=O)[C@@H](NC(=O)[C@H](O)c3ccccc3)[C@H]2SC1 [Cefamandole sodium salt] (20 µM),0,0.0343,1.08,0.971,1.04 (inactive),0.0204 (active),0.141 (active),0.968 (inactive),1.02 (inactive),2.1 (active),1.06 (inactive),0.118 (active)
C[C@H](O)[C@H](O)[C@H]1CNc2[nH]c(N)nc(=O)c2N1 [Sapropterin dihydrochloride] (20 µM),1.12,0.893,0.928,0.813,0.931 (inactive),0.972 (inactive),0.945 (inactive),1.01 (inactive),1.01 (inactive),1.03 (inactive),1.01 (inactive),0.911 (inactive)

# Source: the supplement of paper PMC12494721
